Measured values taken from PubChem BioAssay AID1159580 (chemical genetic matrix, 2015).
“And” between values parts separate entries of the source, which are not always exact repeats. Identical values can stand only once. The campaign covered roughly 5,500 compounds. About 2,000 (36%) were called active. About 18% were inconclusive and are not listed. No stated cut-off is given here; in the data, active means normalized growth mostly below about 0.91 (no sharp cut-off); inconclusive means no clear call, values can overlap the other calls; inactive means mostly above about 0.92. This is one part of the list.

Assay: chemical genetic growth profiling, strain panel (AID 1159580);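 further: tested at 20 µM; growth read once vehicle control cultures reached saturation at 30 °C; 1 = growth at the plate median or of vehicle wells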
Settings: S. cerevisiae deletion strains, growth OD

Measured: normalized growth

C[C@]12CCC3C(CC[C@H]4C[C@@H](O)CC[C@]34C)C1CCC2=O (some centres undefined)
0.785 (active) and 0.897 (inactive): locus YHR030C, strain SLT2, stronger effect = lower value
inactive: locus YAL030W, strain snc1, stronger effect = lower value 1.01 | locus YBL061C, strain skt5, stronger effect = lower value 1.02 | locus YBR021W, strain FUR4, stronger effect = lower value 0.857 | locus YBR023C, strain chs3, stronger effect = lower value 0.989 | locus YBR171W, strain sec66, stronger effect = lower value 1.01 | locus YBR229C, strain ROT2, stronger effect = lower value 1.02 | locus YBR231C, strain swc5, stronger effect = lower value 1 | locus YBR279W, strain paf1, stronger effect = lower value 0.994 | locus YCL011C, strain gbp2, stronger effect = lower value 0.937 | locus YCL016C, strain dcc1, stronger effect = lower value 0.916 | locus YCL061C, strain MRC1, stronger effect = lower value 0.961 | locus YCL069W, strain vba3, stronger effect = lower value 1.01 | locus YCR088W, strain abp1, stronger effect = lower value 1.05 | locus YDL005C, strain med2, stronger effect = lower value 1.03 | locus YDL040C, strain nat1, stronger effect = lower value 1.05 | locus YDL074C, strain BRE1, stronger effect = lower value 0.792 | locus YDL101C, strain DUN1, stronger effect = lower value 0.918 | locus YDL185W, strain tfp1, stronger effect = lower value 0.949 | locus YDR001C, strain nth1, stronger effect = lower value 1.05 | locus YDR069C, strain doa4, stronger effect = lower value 0.979 | locus YDR101C, strain arx1, stronger effect = lower value 0.95 | locus YDR159W, strain sac3, stronger effect = lower value 0.938 | locus YDR297W, strain sur2, stronger effect = lower value 1.02 | locus YDR334W, strain swr1, stronger effect = lower value 1.08 | locus YDR335W, strain msn5, stronger effect = lower value 1.02 | locus YDR388W, stronger effect = lower value 0.935 | locus YEL003W, strain gim4, stronger effect = lower value 0.977 | locus YEL037C, strain rad23, stronger effect = lower value 1.03 | locus YEL061C, strain CIN8 (second series), stronger effect = lower value 1.04 | locus YER015W, strain faa2, stronger effect = lower value 1.04 | locus YER016W, strain bim1, stronger effect = lower value 1.03 | locus YER110C, stronger effect = lower value 1.03 | locus YER111C, strain swi4, stronger effect = lower value 1.03 | locus YER155C, strain BEM2 (second series), stronger effect = lower value 1 | locus YGL078C, strain dbp3, stronger effect = lower value 0.931 | locus YGL167C, strain pmr1, stronger effect = lower value 1.03 | locus YGL173C, strain kem1, stronger effect = lower value 0.943 | locus YGL227W, strain vid30, stronger effect = lower value 1.06 | locus YGL240W, strain doc1, stronger effect = lower value 0.968 | locus YHR013C, strain ard1, stronger effect = lower value 0.899 | locus YHR027C, strain rpn1, stronger effect = lower value 1.03 | locus YHR079C, strain IRE1 (second series), stronger effect = lower value 0.94 | locus YHR079C, strain IRE1, stronger effect = lower value 0.893 | locus YHR094C, strain hxt1, stronger effect = lower value 1.03 | locus YIL073C, strain SPO22, stronger effect = lower value 0.735 | locus YIL125W, strain kgd1, stronger effect = lower value 0.98 | locus YJL092W, strain hpr5, stronger effect = lower value 0.988 | locus YJL095W, strain BCK1 (second series), stronger effect = lower value 0.923 | locus YJL115W, strain asf1, stronger effect = lower value 1.04 | locus YJL129C, strain trk1, stronger effect = lower value 0.948 | locus YJL134W, strain LCB3, stronger effect = lower value 1.02 | locus YJL154C, strain vps35, stronger effect = lower value 1.06 | locus YJL168C, strain set2, stronger effect = lower value 1.03 | locus YJL187C, strain SWE1, stronger effect = lower value 1.03 | locus YJR043C, strain POL32, stronger effect = lower value 0.895 | locus YJR066W, strain TOR1, stronger effect = lower value 0.875
0.309 (active) and 0.911 (inactive): locus YJL095W, strain BCK1, stronger effect = lower value
active: locus YAL021C, strain ccr4, stronger effect = lower value 0.854 | locus YAL026C, strain drs2, stronger effect = lower value 0.505 | locus YBR009C, strain hhf1, stronger effect = lower value 0.896 | locus YCL029C, strain bik1, stronger effect = lower value 0.842 | locus YDL035C, strain GPR1, stronger effect = lower value 0.697 | locus YDL192W, strain arf1, stronger effect = lower value 0.838 | locus YDR137W, strain rgp1, stronger effect = lower value 0.48 | locus YDR162C, strain NBP2, stronger effect = lower value 0.585 | locus YDR195W, strain ref2 1.44 [resistant] | locus YDR318W, strain mcm21, stronger effect = lower value 0.764 | locus YDR392W, strain spt3, stronger effect = lower value 0.224 | locus YDR502C, strain sam2, stronger effect = lower value 0.749 | locus YEL061C, strain CIN8, stronger effect = lower value 0.908 | locus YER155C, strain BEM2, stronger effect = lower value 0.856 | locus YER167W, strain BCK2, stronger effect = lower value 0.872 | locus YFR010W, strain ubp6, stronger effect = lower value 0.9 | locus YGL086W, strain mad1, stronger effect = lower value 0.9 | locus YGL248W, strain PDE1, stronger effect = lower value 0.696 | locus YGL253W, strain hxk2, stronger effect = lower value 0.87 | locus YGR078C, strain PAC10, stronger effect = lower value 0.843 | locus YGR135W, strain pre9, stronger effect = lower value 0.711 | locus YHR129C, strain ARP1, stronger effect = lower value 0.766 | locus YHR142W, strain chs7, stronger effect = lower value 0.853 | locus YHR200W, strain rpn10, stronger effect = lower value 0.883 | locus YIL066C, strain RNR3, stronger effect = lower value 0.628 | locus YIR030C, strain dcg1, stronger effect = lower value 0.868 | locus YJL164C, strain tpk1, stronger effect = lower value 0.859 | locus YJL166W, strain qcr8, stronger effect = lower value 0.877 | locus YJL187C, strain SWE1 (second series), stronger effect = lower value 0.796 | locus YJR075W, strain HOC1, stronger effect = lower value 0.857 | locus YKL009W, strain mrt4, stronger effect = lower value 0.832
